# Y pestis TopoI = inhibitors of Yersinia pestis topoisomerase I | activity, % at 10 µM | hit rate 0.064% among 360,000 | Y. pestis Topo-I cleavage product accumulation, plate reader; in the data active = activity above about 50%, passing the limit was not always enough
# TcdB GH inh = inhibitors of Clostridioides difficile toxin B glycohydrolase; AID 652162; hit rate 0.24% among 350,000; TcdB glycohydrolase enzymatic assay, plate reader; P18177; inhibition, % at 9.99 µM; in the data active = inhibition above about 10%
# BH1578 lux ind = quorum light induction in luxS cqsA deficient V. cholerae. V. cholerae BH1578 lux reporter, luminescence, 6 h. activation, % at 18.7 µM. hit rate 0.16% among 350,000; in the data active = activation mostly above about 9.7%, no sharp cut-off
# DUSP3 inh = DUSP3 (human) phosphatase inhibition | inhibition, % at 13.3 µM | hit rate 0.52% among 290,000 | recombinant VHR phosphatase, pNPP absorbance | AID 1654 | P51452; in the data active = inhibition above about 50%
# Mtb BioA inh = inhibitors of Mycobacterium tuberculosis BioA enzyme; inhibition, % at 9.99 µM; purified M. tuberculosis BioA enzyme, plate reader; hit rate 0.096% among 360,000; in the data active = inhibition above about 40%
# * marks the source's active call; other numbers are inactive results; i = inactive; . = not tested or not shown; + = active, no number. Most compounds without a hit are left out; they make up all but 0.73% or so of the library.
SMILES,Y pestis TopoI,TcdB GH inh,BH1578 lux ind,DUSP3 inh,Mtb BioA inh
O=C(CNc1ccc(Br)cc1)c1ccccc1,10,.,i,16,-1
Cc1cn(C2CC(O)C(O)C(CO)O2)c(=O)[nH]c1=O (stereo not drawn),.,1,.,.,.
O=C(/C=C/NNC(=O)c1ccccc1)c1ccccc1,-5,.,i,52*,2
O=C(O)C1CCC(CNCc2ccccc2Cl)CC1 (stereo not drawn),-9,1,0,52*,.
O=C(Nc1ccccc1Cl)OCC#CCOC(=O)Nc1ccccc1Cl,55*,0,i,.,-1
CSc1ccc(/C=N/N2CCN(Cc3ccc(Cl)cc3)CC2)cc1,-9,11*,i,10,2
O=C(C[C@H]1C[C@@H]2c3cc(NC(=O)CC4CC4)ccc3O[C@@H]2[C@H](CO)O1)NCc1ccccc1F,.,1,.,.,0
Clc1ccc(-c2nc3ccc(Cl)cn3c2Cc2ccccc2)cc1,19,13*,0,.,-1
Cc1ccc(NC(=O)NCc2cccnc2)cc1,3,1,-3,19,-2
O=C(Nc1ccc(O)c(-c2nc3ccccc3s2)c1)c1cccs1,-2,9,0,5,.
CC/C(=N\NC(=O)Cc1ccc(Br)cc1)c1cccs1,4,1,i,50*,-1
Cc1ccc(S(=O)(=O)c2c(C)cc(C)nc2Cl)cc1,10,.,0,-1,.
O=C(C[C@H]1C[C@@H]2c3cc(NC(=O)c4ccc5c(c4)OCO5)ccc3O[C@@H]2[C@H](CO)O1)NCc1cccc(F)c1,.,8,.,.,-1
CC(C)C(C(=O)O)N1C(=O)/C(=C/C=C/c2ccco2)SC1=S (stereo not drawn),-22,.,i,52*,.
O=C(NCCc1cccc(Cl)c1)C1CCC(=O)N(Cc2ccc(Cl)cc2)C1 (stereo not drawn),14,1,0,59*,0
CC(C)CC(=O)N1CCN(Cc2ccc(Br)cc2)CC1,7,11*,0,4,-1
CCCN1[C@H](C(=O)N[C@@H](C)c2ccccc2)[C@@H](CO)[C@@H]2Cn3c(cccc3=O)[C@@H]21,.,0,.,.,.
C[C@H](NC(=O)C[C@H]1C=C[C@H](NC(=O)Cc2ccccn2)[C@H](CO)O1)c1ccccc1,.,0,.,.,-2
CN(C)CC(=O)N[C@@H]1CC[C@H](CCn2cc(C3CC3)nn2)O[C@@H]1CO,.,-1,.,.,3
CCN(C(=O)COC(=O)c1cc(-c2ccccc2)nc2ccc(Br)cc12)C1CCS(=O)(=O)C1 (stereo not drawn),-5,1,i,-21,.
Cc1ccccc1-c1cnc2c(c1)C(=O)N([C@H](C)CO)C[C@H](C)[C@@H](CN(C)C(=O)CC1CC1)O2,.,0,.,.,-3
Cc1[nH]c2ccc3ncccc3c2c1C,-6,.,0,-7,.
Cc1ccc(/C=N/NC(=O)Cc2c(F)cccc2Cl)s1,25,0,i,53*,-1
COCC#Cc1ccc2c(c1)O[C@H](CN(C)C(=O)CC1CC1)[C@H](C)CN([C@H](C)CO)S2(=O)=O,.,3,.,.,-2
C[C@H]1CN([C@@H](C)CO)C(=O)c2cc(NC(=O)NC3CCCCC3)ccc2O[C@H]1CN(C)Cc1ccncc1,.,0,.,.,-1
SMILES,Y pestis TopoI,TcdB GH inh,BH1578 lux ind,DUSP3 inh,Mtb BioA inh
COc1ccccc1CN(C)C(=O)c1ccc(COc2ccccc2)cc1,42,0,-8,1,0
CS(=O)(=O)N1[C@@H]2c3ccc(-c4ccccc4F)c(=O)n3C[C@@H]2[C@@H](CO)[C@@H]1C(=O)NCC1CC1,.,-1,.,.,.
Cc1ccc(S(=O)(=O)Nc2ccccn2)c(C)c1,9,2,1,.,-1
CCOC(=O)C1=C(C)N(CCCCCC(=O)O)C(=O)NC1c1cccc([N+](=O)[O-])c1 (stereo not drawn),3,1,-1,28,-2
NNC(=O)C(=O)Nc1ccc(O)cc1,-6,10,-1,-30,.
CC(C)COC(=O)C(C)Nc1n[nH]c(=S)[nH]c1=O (stereo not drawn),1,0,+,22,.
COc1cccc(C(=O)NNC(=O)c2cccnc2)c1,-9,0,0,60*,-6
COc1ccc(C(=O)Nc2cc(Cl)ccc2C(=O)O)cc1,-4,29*,0,-8,.
CC(=O)NC(Cc1ccccc1)C(=O)Oc1ccc2ccccc2c1 (stereo not drawn),13,10*,-1,.,-1
COc1ccc(CN(C)C[C@@H]2Oc3c(NC(=O)C4CCOCC4)cccc3C(=O)N([C@@H](C)CO)C[C@H]2C)cc1,.,0,.,.,1
O=C(CCC1CCCC1)N1CCN(S(=O)(=O)Cc2ccccc2)CC1,12,.,-3,3,.
CCCNC(=O)Nc1ccc2c(c1)C(=O)N(C)[C@@H]1CC[C@H](CC(=O)NCCCN(C)C)O[C@@H]1CO2,.,0,.,.,2
Cc1cc2cc3c(cc2nc1SCC(=O)N1CCCC1)OCCO3,15,2,1,53*,-1
COc1ccc(N(CC(=O)N/N=C/c2cccnc2)S(=O)(=O)c2ccccc2)c(OC)c1,18,0,i,53*,13
CNS(=O)(=O)c1cccc(C(=O)Nc2cccnc2)c1,1,.,i,56*,6
Cc1cccc(N2CCN(C(=O)c3ccc(Cl)c(S(=O)(=O)N4CCc5ccccc5C4)c3)CC2)c1C,20,.,0,59*,.
C[C@H](CO)N1C[C@H](C)[C@@H](CN(C)C)Oc2ccc(NC(=O)c3ccncc3)cc2CC1=O,.,0,.,.,2
COc1ccc(C(=O)N/N=C/c2ccc(SC)cc2)cc1,9,0,0,-14,.
O=C(Nc1ccc(O)c(-c2nc3ccccc3s2)c1)c1cc(=O)c2ccccc2o1,4,.,0,53*,-1
CCOC(=O)N1CCC(NC(=O)c2cc(COc3ccccc3SC)on2)CC1,16,0,i,53*,-1
CN(C)Cc1c(O)c(Cl)cc2c3c(c(=O)oc12)CCCC3,6,.,.,13,3
CCCn1c(O)c(N=NC(=O)CNC(=O)/C=C/c2ccc(OC)cc2)c2ccccc21,20,-2,80*,12,1
CCCn1c(=N)c(C(=O)NC2CCCC2)cc2c(=O)n3cccc(C)c3nc21,12,.,17*,18,-2
Cn1c(SCc2ccccc2)nnc1-c1ccc2c(c1)OCO2,1,.,-1,-12,6
COc1ccc(Nc2c(-c3ccc(C)cc3)nc3cnccn23)cc1,26,2,0,12,.
COc1ccc(NC(=O)Nc2ccc3c(c2)C(=O)N([C@@H](C)CO)C[C@H](C)[C@H](CN(C)S(=O)(=O)c2cn(C)cn2)OCCCC[C@@H](C)O3)cc1,.,.,.,.,-4
CC1(C)CC(NS(=O)(=O)c2cccc3ccccc23)CC(C)(C)N1,-13,0,0,56*,-7

# Source: PubChem BioAssay (several laboratories)
